Assay outcomes deposited in PubChem by National Center for Advancing Translational Sciences (NCATS).
Most compounds without a hit are left out; they make up all but 1.1% or so of the library.
AMA1-RON2 inh: inhibitors of Plasmodium falciparum AMA1-RON2 interaction. AlphaScreen AMA1-biotinylated RON2 peptide binding. Potency, µM (titrated, usually from 58.2 µM), for inactives: at the highest dose activity change, negative = inhibition, most hits filed as inhibitors. 360,000 compounds, 0.2% hits;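 also: 0% = vehicle wells and -100% = peptide control; nearly all actives have a fitted effect of over 45% in size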
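AMA1 (3D7) with his tag at 25 nM final met compounds first, then biotinylated RON2 peptide at 25 nM; detection used donor plus acceptor beads, 10 µg/mL apiece, read by AlphaScreen after 30 min at room temperature.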
AmpC inh detg: inhibitors of E. coli AmpC beta-lactamase with detergent; 370,000 compounds, 0.041% hits; P00811; AmpC hydrolysis of nitrocefin, absorbance 480 nm, 0.01% Triton; AID 485294; Potency, µM (series often up to 114 µM), for the others: at the top dose activity change, negative = inhibition, most hits filed as inhibitors;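 also: 0% = no-compound wells and -100% = no-enzyme wells; nearly all actives have a fitted effect of over 25% in size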
Target sequence (P00811 whole entry, looked up): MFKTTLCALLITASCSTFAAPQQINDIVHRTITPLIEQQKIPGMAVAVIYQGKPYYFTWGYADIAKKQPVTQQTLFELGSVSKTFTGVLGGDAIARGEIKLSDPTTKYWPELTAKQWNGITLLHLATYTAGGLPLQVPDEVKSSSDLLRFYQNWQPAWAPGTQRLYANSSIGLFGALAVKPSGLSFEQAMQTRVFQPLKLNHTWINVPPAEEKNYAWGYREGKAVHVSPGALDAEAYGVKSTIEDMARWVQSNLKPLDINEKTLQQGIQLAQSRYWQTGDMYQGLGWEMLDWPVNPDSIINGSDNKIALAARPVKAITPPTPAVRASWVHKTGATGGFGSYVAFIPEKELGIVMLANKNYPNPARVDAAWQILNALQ
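20 mM phosphate pH 7.0 + 0.01% (detergent screen) or 0.0001% Triton X-100; 5.3 nM AmpC reagent; cpd preinc 15 min RT; nitrocefin (800 uM stock) to start; A480 q20 s × 4 min; Activity was normalised to no-enzyme and no-compound control wells.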
FBPA Giardia inh: blocks Giardia fructose-bisphosphate aldolase activity. A8B2U2. purified Giardia FBPA. Potency, µM (series often up to 59.6 µM), for the others: top-dose activity, negative = inhibition, usual class: inhibitors. 290,000 compounds, 0.71% hits. AID 2451; also: nearly all actives have a fitted effect of over 55% in size
Target sequence (A8B2U2 whole entry, looked up): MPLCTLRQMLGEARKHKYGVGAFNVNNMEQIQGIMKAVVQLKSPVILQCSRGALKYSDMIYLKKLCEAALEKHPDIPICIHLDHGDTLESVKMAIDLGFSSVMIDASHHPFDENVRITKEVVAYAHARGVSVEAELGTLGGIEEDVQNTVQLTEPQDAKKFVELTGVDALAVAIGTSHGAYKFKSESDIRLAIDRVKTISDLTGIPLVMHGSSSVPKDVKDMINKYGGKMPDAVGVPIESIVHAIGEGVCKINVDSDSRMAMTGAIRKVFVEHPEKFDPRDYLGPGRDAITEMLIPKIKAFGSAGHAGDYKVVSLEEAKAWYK
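Giardia FBPA (40 nM reagent) was preincubated 10 min at RT with compound (up to 57.5 uM final), then substrate plus GAPDH/TPI/NAD/arsenate coupling system with diaphorase/resazurin was added; resorufin fluorescence (525/598 nm) was read after 20 min.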
AmpC inh no detg: blocks E. coli AmpC beta-lactamase in detergent-free assay; AmpC nitrocefin hydrolysis, absorbance 480 nm, 0.0001% Triton; 330,000 compounds, 0.52% hits; Potency, µM (series often up to 57.1 µM), without a hit: top-dose activity change, negative = inhibition, most hits filed as inhibitors;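 also: plate controls were no compound for no effect and no enzyme for full effect; nearly all actives have a fitted effect of over 20% in size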
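20 mM phosphate pH 7.0 + 0.01% (detergent screen) or 0.0001% Triton X-100; 5.3 nM AmpC reagent; cpd preinc 15 min RT; nitrocefin (800 uM stock) to start; A480 q20 s × 4 min; Activity was normalised to no-enzyme and no-compound control wells.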
Starred values were filed as active, the others as inactive; ? = inconclusive; . = no result given; [ ] = remark or other dose. Calls follow the shape of the dose curve; as a rule, active = well fitted curve in the direction sought with a large enough effect; inconclusive = small, poorly fitted or top-dose-only effect, or another doubt; inactive = no such curve, though single readings can be large; an effect the other way counts as inactive or inconclusive. Unless noted, % is scaled to controls: 0 for no effect and ±100 for the full control effect; potency is read from the fitted curve at half-maximal effect.

SMILES	AMA1-RON2 inh	AmpC inh detg	FBPA Giardia inh	AmpC inh no detg
NC[C@H](O)c1ccc(O)c(O)c1	2.8µM*	-14%	?	-34%
O=C(OCC(=O)c1c[nH]c2ccccc12)c1cc(Br)ccc1O	7%	-2%	-3%	2.2µM*
O=[N+]([O-])c1cc(C(F)(F)F)ccc1NC1CCN(Cc2ccccc2)CC1	13µM*	0%	-2%	10%
O=C(CCNC(=O)c1ccccc1Cl)Nc1ccc(S(=O)(=O)N2CCOCC2)cc1	-14%	.	.	.
Cc1ccc(NC(=O)CN2C(=O)COc3ccc(S(=O)(=O)NC4CCCC4)cc32)cc1Cl	.	16%	.	.
Cc1cc(/C=N/n2c(COc3ccccc3)nc3ccccc3c2=O)c(O)c([N+](=O)[O-])c1	?	?	8%	20µM*
O=C(Nc1ccc2oc(-c3ccccc3F)nc2c1)c1ccc2c(c1)OCCO2	8.4µM*	3%	-9%	5%
Cc1ccc(CC(=O)N2CCN(C(=O)C3CCCO3)CC2)cc1 (centres undefined)	-3%	-12%	.	-29%
O=c1c(-c2cc(O)c(O)c(O)c2)coc2cc(O)c(O)c(O)c12	.	.	5µM*	.
CC(N)C(O)c1cccc(O)c1 (centres undefined)	.	.	-7%	.
CCCCOc1ccc(CNC(=O)c2cnc3sc(N4CCOCC4)nn3c2=O)cc1	.	1%	.	.
CC1(C)C(/C=C/C=C/C=C/C=C2\N(CCCCS(=O)(=O)O)c3ccc4ccccc4c3C2(C)C)=[N+](CCCCS(=O)(=O)[O-])c2ccc3ccccc3c21	8.9µM*	.	.	.
COC(=O)C[C@@H]1C[C@@H]2c3cc(NC(=O)NC4CCCCC4)ccc3O[C@@H]2[C@H](CO)O1	0%	.	.	.
O=C(Nc1cccc(-n2cnnn2)c1)c1ccoc1COc1ccc(Cl)cc1	-8%	-10%	.	7.1µM*
Nc1nc2c(s1)COc1ccccc1-2	15%	6%	-7%	-17%
O=C(CSc1nnc(SCc2cccc3ccccc23)s1)N/N=C/C=C/c1ccccc1[N+](=O)[O-]	14%[2.32 µM]	-2%	6%	14µM*
COC(=O)c1cccnc1SCc1ccccc1	21%	-13%	-4%	-16%
NS(=O)(=O)c1cccc(NC(=O)CSc2nc3ccccc3c(=O)n2CCCN2CCOCC2)c1	21%	-7%	9%	32µM*
O=C1C=C(N2CCOCC2)c2ccccc2C1=O	-22%	?	?	-17%
O=C(/C=C\c1ccco1)c1ccc(NC(=O)c2ccco2)cc1	-2%	2%	-6%	6.3µM*
COc1cc2cc(CN(Cc3nnnn3Cc3ccco3)C3CCCCC3)c(=O)[nH]c2cc1OC	-3%	?	10µM*	115%
O=C(O)c1cc(Cl)n[nH]c1=O	-3%	.	.	.
COCC(C)N1CCC(Oc2ccc(C(=O)N3CCCC3)cc2)CC1 (centres undefined)	19%	0%	-6%	-14%
COn1c(=O)c(=O)n(O)c2ccccc21	-17%	-11%	-16%	-3%
Cc1cc(C(=O)OCC(=O)Nc2sc3c(c2C#N)CCC(C)C3)c2ccccc2n1 (centres undefined)	-8%	2%	0%	14µM*
SMILES	AMA1-RON2 inh	AmpC inh detg	FBPA Giardia inh	AmpC inh no detg
O=c1cc(N2CCN(c3ccc(F)cc3)CC2)[nH]c(=O)n1Cc1ccc(F)cc1	-4%	-12%	3%	25µM*
O=C(Nc1nnc(-c2ccncc2)o1)c1ccccc1F	-5%	-4%	?	5%
COc1ccc(S(=O)(=O)NCC(c2ccc(N(C)C)cc2)N2CCCC2)cc1F (centres undefined)	.	19%	.	.
Cc1nnc(N/N=C/c2cc(C)n(-c3ccc(F)cc3)c2C)n1N	36%	?	10µM*	2%
O=C1C=C(Nc2cccc3cccnc23)c2ccccc2C1=O	-6%	5%	1.6µM*	-39%
O=C(CCl)N1CCN(S(=O)(=O)Cc2ccccc2)CC1	0%	-2%	.	-15%
Cc1ccc(Cn2c(CCCO)nc3ccccc32)cc1	6%	-1%	11%	49%
c1cc2c(cc1Nc1nc(-c3ccc4c(c3)OCO4)cs1)OCCO2	-5%	-3%	-25%	-20%
Cc1nn(CC(=O)N2CCN(S(=O)(=O)c3ccccc3)CC2)c(C)c1[N+](=O)[O-]	18%	3%	.	11%
Cc1cc2cc(C(c3nnnn3Cc3ccco3)N3CCCCC3)c(=O)[nH]c2cc1C (centres undefined)	-12%	3%	-14%	-18%
C[C@H]1c2cccc(O)c2C(O)=C2C(=O)C3(O)C(O)=C(C(N)=O)C(=O)[C@@H](N(C)C)[C@@H]3[C@@H](O)[C@@H]21 (some centres undefined)	?	?	.	-13%
COCCCn1c(=N)c(C(=O)NCC2CCCO2)cc2c(=O)n3cc(C)ccc3nc21 (centres undefined)	.	9%	.	.
Cc1cccc(C)c1NC(=S)NC(=O)c1ccc(Br)o1	80%	2%	-12%	-14%
Cc1cc(C)nc(Nc2ncc(O)n2-c2ccc(C)c(Cl)c2)n1	30%	-2%	0%	0.32µM*
CNC[C@H](O)c1ccc(O)c(O)c1	?	-1%	18µM*	-26%
CCc1ccc2[nH]cc(S(=O)(=O)c3ccc(C(C)C)cc3)c(=O)c2c1	.	-1%	.	.
CC(=O)OCON[N+]([O-])=NC(C)C	.	.	-28%	.
CN(C)C(=S)SC(=S)N(C)C	.	.	16µM*	.
Cc1ccc(S(=O)(=O)c2cc(OC(=O)c3ccco3)ccc2OC(=O)c2ccco2)cc1	-12%	-21%	-8%	13µM*
CC(C)(C)OC(=O)N[C@@H](Cc1ccccc1)c1nnc(S(=O)(=O)Cc2ccccc2)o1	.	18µM*	0%	?
COc1ccc(CN(C)CC(=O)Nc2c(C)cccc2C)c(OC)c1	-13%	3%	6%	31%
CCS(=O)(=O)c1ccc(OC)c(N=Nc2ccc(O)c3ncccc23)c1	-6%	-9%	15%	-1%
COc1cc(C2Nc3cccc4cccc(c34)N2)cc(OC)c1O	-5%	-3%	?	32µM*
CCOC(=O)Cn1c(=O)oc2cc(S(=O)(=O)N3CCCc4ccccc43)ccc21	-2%	?	5%	9%
Cc1oc(C)c2c(=O)ccc3c(c12)OC(N)=C(C#N)C3c1ccc(F)cc1 (centres undefined)	-23%	0%	5.6µM*	-16%
COc1ccc(-c2nc(C#N)c(NCCCN3CCOCC3)o2)cc1	26%	5%	-7%	28µM*
COc1cc2c(cc1OC)CN(Cc1cc(=O)oc3cc(C)c(Cl)cc13)CC2	-4%	-11%	-14%	10µM*
CC1(C)OCC(CSC2=C(SCC3COC(C)(C)O3)C(=O)c3ncccc3C2=O)O1 (centres undefined)	.	.	1.8µM*	.
